SMN2 splice enh: enhancers of SMN2 splice variant expression; HEK293 SMN2-luciferase splicing reporter, luminescence, 30-36 h; Potency, µM (top dose mostly 46.1 µM), inactives show top-dose activity change, positive = activation, hits mostly activators; 210,000 tested, 2.8% active; AID 1458; also: % of control where 0% means no effect; nearly all actives have a fitted effect of over 55% in size
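HEK293 cells carry an SMN2 minigene-luciferase reporter in which exon 7 inclusion puts luciferase in frame. Cells were seeded at 2000 cells/well, attached for 10-12 hours, then exposed to compounds for 30-36 hours at 37C before ONE-Glo luminescence.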
Rab9 promoter act: activates the Rab9 promoter; 320,000 tested, 2.8% active; AID 485297; Huh7 Rab9 promoter-luciferase reporter, luminescence, 24 h; Potency, µM (highest dose often 9.22 µM), for inactives: at the highest dose activation, negative = inhibition, actives largely listed as activators; also: % of control where 0% means no effect; nearly all actives have a fitted effect of over 60% in size
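Quantitative HTS format; Huh7 Rab9-luciferase reporter cells (1500/well) receive compound 2 h post-plating, incubate 24 h at 37 °C, then get luciferase reagent for 10 min before luminescence reading.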
ELG1 genotox: induces genotoxicity in HEK293T cells with luciferase-tagged ELG1 | HEK293T ELG1-luciferase reporter, luminescence, 16 h | Potency, µM (highest dose often 46 µM), inactives show at the top dose activity change, positive = activation, most hits filed as activators | 330,000 tested, 1.3% active | AID 504466; also: % of control where 0% means no effect; nearly all actives have a fitted effect of over 60% in size
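DMSO vehicle served as control against compound-treated ELG1-luciferase HEK293T cells; exposure lasted 16 hr at 37 °C and 5% CO2, followed by ONE-Glo luminescence detection after 30 min.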
FLuc counter: firefly luciferase modulation, counter-screen for miR-21 project; P08659; purified FLuc, Km substrates, luminescence inhibition; Potency, µM (series often up to 57.5 µM), for inactives: at the highest dose activity change, negative = inhibition, actives largely listed as inhibitors; 360,000 tested, 6.9% active;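 also: plate controls were vehicle for no effect and reference inhibitor for full effect; nearly all actives have a fitted effect of over 55% in size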
Target sequence (P08659 whole entry, looked up): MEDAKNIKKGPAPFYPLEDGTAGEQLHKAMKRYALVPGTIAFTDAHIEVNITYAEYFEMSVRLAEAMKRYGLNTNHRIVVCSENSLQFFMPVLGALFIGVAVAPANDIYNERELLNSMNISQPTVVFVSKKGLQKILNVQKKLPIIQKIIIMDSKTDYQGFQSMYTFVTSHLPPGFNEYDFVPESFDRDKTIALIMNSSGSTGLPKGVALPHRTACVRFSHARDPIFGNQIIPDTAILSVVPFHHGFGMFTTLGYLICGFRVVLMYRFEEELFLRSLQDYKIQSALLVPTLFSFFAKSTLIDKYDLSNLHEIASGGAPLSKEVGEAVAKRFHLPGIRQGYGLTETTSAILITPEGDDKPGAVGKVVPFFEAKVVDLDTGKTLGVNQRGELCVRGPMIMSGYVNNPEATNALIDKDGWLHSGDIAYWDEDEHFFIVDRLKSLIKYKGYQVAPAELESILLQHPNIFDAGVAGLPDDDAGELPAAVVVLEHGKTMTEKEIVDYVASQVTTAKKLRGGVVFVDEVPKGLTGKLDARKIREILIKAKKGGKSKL
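Purified P. pyralis luciferase, 10 nM final, with Km-level 10 uM D-luciferin and 10 uM ATP in 50 mM Tris acetate pH 7.5, 10 mM Mg acetate, 0.01% Tween-20, 0.05% BSA; 6-point qHTS titration about 60 µM downward; luminescence read.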
KinaseGlo FLuc: counter-screen: inhibitors of Kinase-Glo firefly luciferase | AID 1379 | Potency, µM (top dose mostly 38.3 µM), inactives show at the highest dose activity change, negative = inhibition, usual class: inhibitors | Kinase-Glo luciferase, ATP luminescence, 8 min | 200,000 tested, 0.28% active; also: % is scaled to controls: 0 for no effect and ±100 for the full control effect; nearly all actives have a fitted effect of over 60% in size
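Kinase-Glo luciferase light output from ATP and luciferin was measured with 10 uM ATP, within the enzyme's linear range. Buffer: 50 mM imidazole pH 7.2, 50 mM KCl, 7 mM MgCl2, 0.01% Tween 20, 0.05% BSA; luminescence read after 8 min at ambient temperature.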
NPC1 prom act: activates the NPC1 promoter | Potency, µM (top dose mostly 9.22 µM), for inactives: at the highest dose activation, actives largely listed as activators | Huh7 NPC1 promoter luciferase reporter, 24 h | 320,000 tested, 2.4% active | AID 485313; also: % of control where 0% means no effect; nearly all actives have a fitted effect of over 60% in size
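Huh7 reporter cells (NPC1 promoter driving luciferase) are dosed with compound for 24 h at 37 °C, 5% CO2; luciferase detection reagent is then added and luminescence measured after 10 min at ambient temperature.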
Numbers without * were called inactive; ? = inconclusive; . = no result shown. Compounds with a hit are over-represented: about 7.5% of the library has one in this group of screens. Calls follow the shape of the dose curve; as a rule, active = well fitted curve in the direction sought with a large enough effect; inconclusive = small, poorly fitted or top-dose-only effect, or another doubt; inactive = no such curve, though single readings can be large; an effect the other way counts as inactive or inconclusive. Potency is read from the fitted curve at half-maximal effect.

SMILES	SMN2 splice enh	Rab9 promoter act	ELG1 genotox	FLuc counter	KinaseGlo FLuc	NPC1 prom act
CCN1CCN(c2cc(C)c3cc(NC(=O)CCC(=O)N4CCN(c5ccccc5OC)CC4)ccc3n2)CC1	.	4.8%	2.1%	15.1µM*	.	13.9%
O=C(Nc1ccccn1)c1cccc(S(=O)(=O)N2CCCCC2)c1	-1.8%	-3.5%	-0.6%	-5.5%	0.1%	-0.9%
Cc1cccc(/C=N\N=C\c2cccc(C)c2)c1	.	24.6%	16.2%	8.49µM*	.	?
CC(=O)NCCC(=O)N1CCCC(CNC(=O)c2ccc(-c3ccccc3)cc2)C1 (stereo unspecified)	-3.1%	10.6%	8.5%	15.1µM*	-2.9%	-3.6%
O=C(Nc1nnc(C2CC2)s1)c1cc2ccccc2o1	.	3.55µM*	?	13.5µM*	.	2.82µM*
CCCCC1=CC2=C(c3ccco3)C(=O)C(C)(OC(=O)c3ccc(OC)cc3)C(=O)C2=CO1 (stereo unspecified)	4.4%	.	.	.	-1.5%	.
Cc1ccc(O)c(NC(=S)NC(=O)c2ccccc2Cl)c1	?	3.6%	9.1%	16.9µM*	1.0%	12.9%
CCN(CC)c1ccc(/C=N/OCC(=O)Nc2cccc(C)c2)cc1	-6.4%	1.6%	-0.5%	12µM*	-1.9%	2.4%
CCOC(=O)c1sc(N)c(C(=O)Nc2ccccc2)c1C	.	2.82µM*	17.1%	?	2.0%	21.8%
CC(=O)Nc1nonc1NC(=O)c1ccc(F)cc1	17.8%	22.3%	1.8%	-0.7%	-2.8%	0.5%
CC(C)c1ccc(/C=C2\SC(=O)N(CC(=O)NC3C=CS(=O)(=O)C3)C2=O)cc1 (stereo unspecified)	.	22.5%	5.2%	1.2µM*	.	25.8%
O=C(Nc1nnc(S(=O)(=O)N2CCCCCC2)s1)c1ccccc1F	.	19.4%	10.5%	16.9µM*	.	21.9%
Cc1cc(=O)oc2cc(OC(=O)c3ccccc3)ccc12	7.6%	0.8%	-6.7%	5.36µM*	-5.0%	-0.5%
CCC1CSC(Nc2ccc(C(=O)/C=C/c3ccc(Oc4ccccc4)cc3)cc2)=N1 (stereo unspecified)	-65.9%	-5.8%	9.1%	13.5µM*	-4.0%	-0.3%
O=c1[nH]nc(SCc2nc3ccccc3s2)n1C1CC1	?	?	20.6µM*	23.9µM*	-4.4%	9.9%
O=C(CNC(=O)c1ccccn1)N/N=C/c1ccc2c(c1)OCO2	12.7%	-6.0%	-10.9%	?	5.1%	2.5%
CCOC(=O)c1c(Oc2ccc(C(C)=O)cc2)nnc(-c2ccccc2)c1-c1ccccc1	?	.	.	5.1%	.	.
O=C(Nc1ccccc1C(=O)O)c1ccc(Br)o1	5.6%	?	?	19µM*	-4.9%	?
COc1ccc(NCc2nc3ccccc3n2CCOc2ccccc2)cc1	?	?	20.6µM*	13.5µM*	-2.3%	?
COc1ccc(NC(=O)C(=O)NCCC2CCCCN2S(=O)(=O)c2cccs2)cc1 (stereo unspecified)	.	-15.1%	-4.8%	-14.5%	.	-27.3%
CCN(CC)S(=O)(=O)c1cc(C(=O)N=c2sccn2C)ccc1OC	.	3.0%	1.2%	3.3%	.	-0.1%
Cc1cccc(/C=N/NC(=O)c2cc(Br)ccc2O)n1	.	18.8%	?	23.9µM*	.	10.2%
N#Cc1nc(-c2ccco2)oc1NCCc1ccccc1	7.4%	8.5%	2.9%	?	-0.3%	8.7%
Cc1ccc2c(=O)cc(C(=O)Nc3c(C(=O)c4ccccc4)oc4ccccc34)oc2c1C	3.1%	.	.	-3.3%	.	.
COc1cc(/C=C/C2=NNC(=O)CC2)cc(OC)c1OC	.	-4.0%	?	-1.3%	.	-2.8%
SMILES	SMN2 splice enh	Rab9 promoter act	ELG1 genotox	FLuc counter	KinaseGlo FLuc	NPC1 prom act
COc1ccc(NN=Nc2ccc([N+](=O)[O-])cc2)cc1	.	3.55µM*	?	2.39µM*	.	?
CC1=NN(c2ccccc2)C(=O)C1N=Nc1ccc(N)cc1 (stereo unspecified)	-43.3%	-12.2%	-3.4%	?	-12.6%	-7.8%
COCCCNC(=O)C1CCCN(c2nn3cc(-c4ccc(C)cc4)nc3s2)C1 (stereo unspecified)	.	.	.	8.49µM*	.	.
O=C(Nc1ccc(Br)cc1)c1ccc(N2C(=O)C3CCCCC3C2=O)cc1 (stereo unspecified)	.	-3.4%	1.4%	-0.2%	.	0.5%
COC(=O)[C@@H]1[C@H]2C[C@H]3c4[nH]c5ccccc5c4CCN3C[C@H]2CC[C@@H]1O	5.8%	.	.	.	.	.
O=C(N/N=C1\C(=O)c2cccc3cccc1c23)c1ccc(O)cc1	23.2%	20.9%	3.2%	2.13µM*	-1.5%	0.1%
O=C(NC1CCCCC1)c1noc2c1CCCCC2	12.6µM*	2.51µM*	9.2µM*	9.53µM*	-4.7%	2.24µM*
O=C(NCc1ccccc1Cl)c1ccc(NC(=O)c2nsc3ccccc23)cc1	.	.	.	3.79µM*	.	.
COc1cc(CN(C(=O)c2cc3ccccc3oc2=O)C2CCS(=O)(=O)C2)cc(OC)c1OC (stereo unspecified)	2.4%	-0.4%	2.9%	-16.5%	.	-1.0%
Cc1ccc2c(c1)c1c(c(=O)n(-c3cccc(Cl)c3)c(=O)n1CC(=O)N1CCCC1)n2C	.	.	.	-6.7%	.	.
CCOC(=O)CC(=O)CSc1nc2c(cc1C#N)CCC2	-4.3%	6.0%	1.9%	13.5µM*	-1.0%	-1.5%
Cc1c(Nc2nc(-c3cccc([N+](=O)[O-])c3)cs2)c(=O)n(-c2ccccc2)n1C	.	-12.1%	0.5%	-3.5%	-0.7%	0.5%
Cc1ccc(CNC(=O)C(=O)NCC(c2cccs2)S(=O)(=O)c2ccccc2)cc1 (stereo unspecified)	.	.	.	0.5%	.	.
CCOC(=O)CSc1nc2cc(OC)ccc2cc1C#N	11.2µM*	1.26µM*	0.82µM*	?	1.0%	0.794µM*
COc1ccc(NC(=O)c2noc3c2CCCCC3)cc1	7.94µM*	?	?	12µM*	-5.3%	1.41µM*
COc1ccc(/C=N\NC(=O)/C(=C\Nc2nccc(C)n2)NC(=O)c2ccccc2)cc1	-7.2%	-0.2%	-0.3%	15.1µM*	-19.7%	0.0%
COc1ccccc1NC(=S)NC(=O)/C=C/c1ccco1	0.9%	3.1%	-0.5%	-14.5%	-4.3%	-3.0%
Cc1cccc(-n2ncc3c(NCc4ccco4)ncnc32)c1	15.8µM*	?	?	12µM*	0.0%	8.3%
COc1cc(C2C(C(=O)Nc3ccc(C)cc3C)=C(C)Nc3nc4ccccc4n32)cc(OC)c1OC (stereo unspecified)	9.3%	.	.	-0.1%	.	.
COc1ccccc1Nc1nnc(SCC(=O)c2cc(C)n(CC3CCCO3)c2C)s1 (stereo unspecified)	-17.7%	-5.2%	-3.7%	?	-8.8%	-3.5%
CCC(NC(=O)Nc1cc(C)on1)(C(F)(F)F)C(F)(F)F	.	-1.7%	-1.6%	1.1%	.	-0.9%
Cc1c(/C=N\NC(=O)c2csc3ccccc23)cnn1C	-2.3%	14.8%	7.8%	?	-0.9%	1.7%
COc1cccc(CCNC(=O)Cn2c(-c3cccs3)cc3ccccc32)c1	-5.7%	.	.	-8.4%	.	.
Cc1nn(-c2ccccc2)c(N)c1N=Nc1cccnc1	12.6µM*	?	18.3µM*	13.5µM*	-1.0%	?
CCc1ccc2oc(-c3cc(N)ccc3O)nc2c1	25.1µM*	4.47µM*	22.5%	0.338µM*	-28.1%	3.16µM*
Cc1cc(C)cc(N2C(=O)CSC23C(=O)N(CC(=O)NCCc2ccccc2)c2ccccc23)c1 (stereo unspecified)	.	.	.	-7.6%	.	.

Screens from PubChem BioAssay.
